Test results as given in PubChem BioAssay AID1159580 (chemical genetic matrix, 2015).
About 2,000 (36%) of roughly 5,500 compounds were called active. Roughly 18% stayed inconclusive and do not appear here. No stated cut-off is given here; in the data, active means normalized growth mostly below about 0.91 (no sharp cut-off); inconclusive means no clear call, values can overlap the other calls; inactive means mostly above about 0.92. This is one part of the list.

Experiment: chemical genetic growth profiling, strain panel (AID 1159580);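 further: tested at 20 µM; growth read once vehicle control cultures reached saturation at 30 °C; 1 = growth at the plate median or of vehicle wells; lower values mean less growth of the strain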
Conditions: growth OD

Measured: normalized growth

NC1C[C@H]1c1ccccc1 (some centres not stated)
inactive: S. cerevisiae deletion strains, locus YJR075W, strain HOC1, hits give low values 0.998 | S. cerevisiae deletion strains, locus YKL009W, strain mrt4, hits give low values 0.989 | S. cerevisiae deletion strains, locus YKL068W, hits give low values 0.992 | S. cerevisiae deletion strains, locus YKL085W, strain MDH1 (second series), hits give low values 0.987 | S. cerevisiae deletion strains, locus YKL085W, strain MDH1, hits give low values 0.987 | S. cerevisiae deletion strains, locus YKL160W, strain elf1, hits give low values 0.964 | S. cerevisiae deletion strains, locus YKL190W, strain CNB1, hits give low values 1.01 | S. cerevisiae deletion strains, locus YKR001C, strain vps1, hits give low values 0.98 | S. cerevisiae deletion strains, locus YKR026C, strain gcn3, hits give low values 0.984 | S. cerevisiae deletion strains, locus YKR091W, strain srl3, hits give low values 0.979 | S. cerevisiae deletion strains, locus YLL001W, strain dnm1, hits give low values 0.977 | S. cerevisiae deletion strains, locus YLL026W, hits give low values 0.996 | S. cerevisiae deletion strains, locus YLL041C, strain sdh2, hits give low values 1 | S. cerevisiae deletion strains, locus YLR027C, strain aat2, hits give low values 0.987 | S. cerevisiae deletion strains, locus YLR039C, strain RIC1, hits give low values 1.01 | S. cerevisiae deletion strains, locus YLR058C, strain SHM2, hits give low values 1.01 | S. cerevisiae deletion strains, locus YLR102C, strain apc9, hits give low values 0.985 | S. cerevisiae deletion strains, locus YLR113W, strain HOG1, hits give low values 0.981 | S. cerevisiae deletion strains, locus YLR221C, strain rsa3, hits give low values 1.01 | S. cerevisiae deletion strains, locus YLR258W, strain gsy2, hits give low values 0.981 | S. cerevisiae deletion strains, locus YLR262C, strain YPT6 (second series), hits give low values 0.974 | S. cerevisiae deletion strains, locus YLR262C, strain YPT6, hits give low values 1.03 | S. cerevisiae deletion strains, locus YLR268W, strain sec22, hits give low values 0.963 | S. cerevisiae deletion strains, locus YLR320W, strain mms22, hits give low values 1.02 | S. cerevisiae deletion strains, locus YLR330W, strain CHS5, hits give low values 1.01 | S. cerevisiae deletion strains, locus YLR342W, strain FKS1 (second series), hits give low values 0.987 | S. cerevisiae deletion strains, locus YLR342W, strain FKS1, hits give low values 0.973 | S. cerevisiae deletion strains, locus YLR357W, strain rsc2, hits give low values 0.939 | S. cerevisiae deletion strains, locus YLR370C, strain arc18, hits give low values 0.989 | S. cerevisiae deletion strains, locus YLR371W, strain rom2, hits give low values 0.972 | S. cerevisiae deletion strains, locus YLR384C, strain iki3, hits give low values 0.989 | S. cerevisiae deletion strains, locus YLR418C, strain cdc73, hits give low values 0.962 | S. cerevisiae deletion strains, locus YML016C, strain PPZ1, hits give low values 1.01 | S. cerevisiae deletion strains, locus YML032C, strain rad52, hits give low values 0.985 | S. cerevisiae deletion strains, locus YML120C, strain ndi1, hits give low values 1.01 | S. cerevisiae deletion strains, locus YML124C, strain tub3, hits give low values 0.987 | S. cerevisiae deletion strains, locus YMR058W, strain fet3, hits give low values 1 | S. cerevisiae deletion strains, locus YMR078C, strain ctf18, hits give low values 0.981 | S. cerevisiae deletion strains, locus YMR125W, strain sto1, hits give low values 0.939 | S. cerevisiae deletion strains, locus YMR129W, hits give low values 0.998 | S. cerevisiae deletion strains, locus YMR205C, strain PFK2, hits give low values 1.02 | S. cerevisiae deletion strains, locus YMR223W, strain ubp8, hits give low values 0.98 | S. cerevisiae deletion strains, locus YMR231W, strain pep5, hits give low values 0.975 | S. cerevisiae deletion strains, locus YMR263W, strain SAP30, hits give low values 1 | S. cerevisiae deletion strains, locus YMR307W, strain GAS1, hits give low values 0.945 | S. cerevisiae deletion strains, locus YNL067W, strain RPL9B, hits give low values 1.01 | S. cerevisiae deletion strains, locus YNL071W, strain lat1, hits give low values 0.984 | S. cerevisiae deletion strains, locus YNL128W, strain TEP1, hits give low values 1.02 | S. cerevisiae deletion strains, locus YNL153C, strain GIM3, hits give low values 0.989 | S. cerevisiae deletion strains, locus YNL183C, strain NPR1, hits give low values 0.933 | S. cerevisiae deletion strains, locus YNL209W, strain ssb2, hits give low values 0.977 | S. cerevisiae deletion strains, locus YNL233W, strain BNI4, hits give low values 0.993 | S. cerevisiae deletion strains, locus YNL248C, strain rpa49, hits give low values 0.929 | S. cerevisiae deletion strains, locus YNL250W, strain rad50, hits give low values 0.973 | S. cerevisiae deletion strains, locus YNL271C, strain bni1, hits give low values 0.987 | S. cerevisiae deletion strains, locus YNL298W, strain CLA4, hits give low values 0.987 | S. cerevisiae deletion strains, locus YNL307C, strain MCK1, hits give low values 0.988 | S. cerevisiae deletion strains, locus YNL322C, strain KRE1 (second series), hits give low values 0.98 | S. cerevisiae deletion strains, locus YNL322C, strain KRE1, hits give low values 1.01 | S. cerevisiae deletion strains, locus YNR049C, strain mso1, hits give low values 0.989 | S. cerevisiae deletion strains, locus YNR052C, strain pop2, hits give low values 0.995 | S. cerevisiae deletion strains, locus YOL006C, strain TOP1, hits give low values 1.05 | S. cerevisiae deletion strains, locus YOL012C, strain htz1 0.845 | S. cerevisiae deletion strains, locus YOL147C, strain pex11, hits give low values 0.983 | S. cerevisiae deletion strains, locus YOR001W, strain rrp6, hits give low values 1.02 | S. cerevisiae deletion strains, locus YOR061W, strain CKA2, hits give low values 1.01 | S. cerevisiae deletion strains, locus YOR069W, strain VPS5, hits give low values 1.01 | S. cerevisiae deletion strains, locus YOR070C, strain gyp1, hits give low values 0.992 | S. cerevisiae deletion strains, locus YOR080W, strain dia2, hits give low values 0.993 | S. cerevisiae deletion strains, locus YOR083W, strain WHI5, hits give low values 0.934 | S. cerevisiae deletion strains, locus YOR106W, strain vam3, hits give low values 0.99 | S. cerevisiae deletion strains, locus YOR136W, strain idh2, hits give low values 0.982 | S. cerevisiae deletion strains, locus YOR144C, strain elg1, hits give low values 0.988 | S. cerevisiae deletion strains, locus YOR184W, strain ser1, hits give low values 0.994 | S. cerevisiae deletion strains, locus YOR231W, strain MKK1, hits give low values 0.986 | S. cerevisiae deletion strains, locus YOR265W, strain rbl2, hits give low values 0.99 | S. cerevisiae deletion strains, locus YOR270C, strain vph1, hits give low values 0.997 | S. cerevisiae deletion strains, locus YOR290C, strain snf2, hits give low values 0.964 | S. cerevisiae deletion strains, locus YOR316C, strain cot1, hits give low values 0.988 | S. cerevisiae deletion strains, locus YPL051W, strain arl3, hits give low values 0.983 | S. cerevisiae deletion strains, locus YPL055C, strain LGE1, hits give low values 1 | S. cerevisiae deletion strains, locus YPL078C, strain atp4, hits give low values 0.975 | S. cerevisiae deletion strains, locus YPL106C, strain sse1, hits give low values 0.961 | S. cerevisiae deletion strains, locus YPL240C, strain hsp82, hits give low values 1.02 | S. cerevisiae deletion strains, locus YPL241C, strain CIN2, hits give low values 1 | S. cerevisiae deletion strains, locus YPL256C, strain CLN2, hits give low values 0.956 | S. cerevisiae deletion strains, locus YPR119W, strain clb2, hits give low values 0.991 | S. cerevisiae deletion strains, locus YPR141C, strain kar3, hits give low values 0.981 | S. cerevisiae deletion strains, locus YPR163C, strain tif3, hits give low values 0.983 | S. cerevisiae deletion strains, locus YPR167C, strain met16, hits give low values 0.984 | S. cerevisiae deletion strains, strain wtn01, hits give low values 0.964 | S. cerevisiae strains, strain wild type, hits give low values 1.01
